The list is not random: actives were taken first. Their share in the collection is about 5.1%.
S1P4 antagonist = blocks the human S1P4 receptor; S1P4-expressing cells, antagonist mode, reporter read-out; inhibition, % at 4.98 µM; 220,000 tested, 0.26% active; AID 1510; in the data active = inhibition above about 29%;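 also: 0% = wells stimulated with agonist and 100% = vehicle wells without agonist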
Target sequence (O95977 whole entry, looked up): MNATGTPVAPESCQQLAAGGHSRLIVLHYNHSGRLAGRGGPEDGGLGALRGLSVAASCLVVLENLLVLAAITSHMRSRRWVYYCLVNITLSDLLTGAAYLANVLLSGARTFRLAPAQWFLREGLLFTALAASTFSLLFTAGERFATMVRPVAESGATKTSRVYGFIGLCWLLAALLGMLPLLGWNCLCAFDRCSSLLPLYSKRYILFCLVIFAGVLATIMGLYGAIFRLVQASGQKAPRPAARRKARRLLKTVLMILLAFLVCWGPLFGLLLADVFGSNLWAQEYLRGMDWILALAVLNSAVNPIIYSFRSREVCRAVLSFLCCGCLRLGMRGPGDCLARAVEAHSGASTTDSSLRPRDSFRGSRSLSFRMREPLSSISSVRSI
RAM network inh = yeast RAM network inhibition; S. cerevisiae dse1pr::URA3 reporter, 5-FOA growth OD615, 2 d; analog-sensitive cbk1-as2 kinase mutant strain; 190,000 tested, 1.8% active; inhibition, % at 50 µM;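 active = inhibition above a set limit, 3 SD over mean compound inhibition, cut at about 8.4% in these data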;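 also: 0% = DMSO-only wells with no growth and 100% = 10 µM 1-NA-PP1 full growth; inhibition rescues growth on 5-FOA so higher OD means more RAM inhibition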
S1P3 antag-1 = blocks the human S1P3 receptor. Q99500. CHO S1P3 NFAT-BLA reporter, FRET fluorescence, antagonist mode. inhibition, % at 4.98 µM. 170,000 tested, 0.27% active;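 active = inhibition above the plate cutoff, the mean inhibition of test wells on that plate plus 3 SD, cut at about 28% in these data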;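 also: cells challenged with S1P at its EC80 of 0.8 µM; blue over green emission ratio from cleaved BLA substrate after 4 h stimulation; 0% = S1P-stimulated wells and 100% = unstimulated DMSO-only wells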
Target sequence (Q99500 whole entry, looked up): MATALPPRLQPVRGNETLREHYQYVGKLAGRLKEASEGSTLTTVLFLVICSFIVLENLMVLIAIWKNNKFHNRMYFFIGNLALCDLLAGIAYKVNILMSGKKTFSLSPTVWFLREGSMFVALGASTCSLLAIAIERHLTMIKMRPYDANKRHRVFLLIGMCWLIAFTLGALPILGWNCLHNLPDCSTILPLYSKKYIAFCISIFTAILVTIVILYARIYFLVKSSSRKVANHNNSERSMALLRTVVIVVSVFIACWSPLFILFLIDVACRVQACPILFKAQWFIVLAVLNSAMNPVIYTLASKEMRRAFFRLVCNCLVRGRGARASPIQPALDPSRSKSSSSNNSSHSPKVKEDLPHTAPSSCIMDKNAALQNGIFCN
ROMK primary = modulates human ROMK potassium channel activity | P48048 | Tet-inducible ROMK, thallium flux fluorescence; actives lie on both sides | B-score at 10 µM | 130,000 tested, 2% active;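 active = signal ratio slope over the read window, or its plate-corrected B-score, at least 3 SD from the plate mean, either direction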;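 also: B-score of the F/F0 ratio slope over 7 to 12 s after thallium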
S1P4 ag = activates the human S1P4 receptor. 220,000 tested, 0.35% active. O95977. activation, % at 4.98 µM. AID 1509. S1P4-expressing cell line, agonist reporter assay; in the data active = activation above about 11%;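 also: 0% = DMSO vehicle and 100% = reference agonist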
KCC2 mod = KCC2 (human) Cl- transport modulation. Q9H2X9. KCC2 cells, thallium flux FluoZin-2 fluorescence. B-score of Tl+ flux slope (higher = more flux/activation; lower = inhibition) at 10 µM. 190,000 tested, 2.2% active;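 active = thallium flux slope and its plate-corrected score both differing from the plate sample mean at a set confidence after two filtering rounds, in either direction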;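 also: slope of fluorescence scaled to starting intensity during 10 to 20 s after thallium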
S1P3 antag-2 = confirmation of human S1P3 receptor antagonists. shares compounds with S1P3 antag-1. CHO S1P3 NFAT-BLA reporter, FRET, antagonist mode. inhibition, % at 4.98 µM. 240 tested, 30% active;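 active = inhibition above the hit threshold that was computed for the earlier primary screen, cut at about 30% in these data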;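 also: 0% = S1P-stimulated wells and 100% = unstimulated DMSO-only wells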
RAM 5-FOA = RAM network inhibitors in efflux-deficient yeast. shares compounds with RAM network inh. max inhibition, %. 1,200 tested, under 10 active. S. cerevisiae efflux-deficient reporter strain, 5-FOA growth OD615, 2 days; call rule not given here;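 also: plate controls were vehicle for no effect and reference inhibitor for full effect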
S1P4 antag cf = confirmation of human S1P4 receptor antagonists | S1P4-expressing cell line, antagonist mode, reporter read-out | inhibition, % at 4.98 µM | shares compounds with S1P4 antagonist | 520 tested, 71% active; in the data active = inhibition above about 30%
S1P1 antag = blocks human S1P1, counter-screen for S1P4 antagonists; shares compounds with S1P4 antagonist; cell-based S1P1 antagonist counterscreen, inhibition; inhibition, % at 4.98 µM; 520 tested, 37% active; in the data active = inhibition above about 40%;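 also: receptor stimulated with S1P near its EC80; 0% = agonist stimulated wells and 100% = vehicle only wells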
ROMK hit retest = retested hit modulating human ROMK potassium channel; 3,000 tested, 54% active; ROMK thallium flux, fluorescence ratio; active compounds read low; normalized thallium flux (F/F0 slope) at 10 µM; shares compounds with ROMK primary;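 active = Flux at 10 µM at least 3 SD below or above vehicle control mean in one or both replicates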
Numbers without * were called inactive; i = inactive; nt = no result shown.

SMILES	S1P4 antagonist	RAM network inh	S1P3 antag-1	ROMK primary	S1P4 ag	KCC2 mod	RAM 5-FOA	others
COc1ccc(N(CC(=O)NCCSCc2ccco2)S(=O)(=O)c2ccc(C)cc2)cc1	8.4	14.8*	-14.9	0.0162	-0.4	-2.8	2.0
CCN(Cc1ccccc1)S(=O)(=O)c1ccc(S(=O)(=O)N(Cc2ccccn2)Cc2ccco2)cc1	-0.9	13.1*	nt	0.105	0.7	nt	1.8
CCOC(=O)c1sc(-c2ccccc2)cc1NC(=O)Nc1ccc([N+](=O)[O-])cc1	1.0	7.1	12.7	0.162	-0.5	1.39	nt
O=C(Oc1ccc(Cl)c2cccnc12)c1cccc([N+](=O)[O-])c1	-17.8	0.9	3.1	nt	0.7	1.63	nt
COc1ccccc1NC(=O)CSc1nnc(CCNC(=O)c2ccc(C)cc2)n1C	-9.7	-0.1	-10.8	0.00519	0.8	nt	nt
CCCCNc1ccc2c3c(cccc13)C(=O)N(CCCC)C2=O	45.1*	nt	46.6*	nt	0.2	i	nt	S1P3 antag-2=58.7*;S1P4 antag cf=67.4*;S1P1 antag=97.8*
O=c1c2cnn(-c3ccccc3)c2nc(-c2cccs2)n1-c1ccc(Br)cc1	-7.0	2.5	nt	-0.31	1.1	-0.352	nt
CCCc1nc2c(=O)n(C)c(=O)nc-2n(C)n1	54.5*	-0.9	72.0*	nt	2.3	nt	nt	S1P3 antag-2=106.7*;S1P4 antag cf=88.6*;S1P1 antag=55.8*
CCOC(=O)C1CN(S(=O)(=O)c2ccccc2)c2cc(S(=O)(=O)CC)ccc2O1 (centres undefined)	-6.5	0.6	nt	nt	-0.3	-0.421	nt
COC(=O)c1ccc(CSc2nc(-c3ccco3)cc(C(F)(F)F)n2)o1	9.4	17.8*	18.8	nt	-1.7	-1.32	2.4
COc1ccc(OC)c(-c2cc(C(=O)N3CCc4ccccc4C3)no2)c1	-6.8	11.9*	-28.7	nt	1.7	-1.26	1.6
COc1ccccc1OCC#CCNC1CCCCC1C (centres undefined)	1.2	1.1	-12.7	0.232	-0.4	0.0542	nt
Nc1ccccc1C(=O)NNC1=C(C(=O)C(F)(F)F)CCC1	-12.0	nt	0.9	1.04	-0.3	-0.11	nt
O=C(O)/C=C\C(=O)Nc1ccc(F)c(F)c1F	3.1	nt	1.4	nt	0.3	-1.03	nt
COC(=O)c1scc2c(=O)cc(C(F)(F)F)[nH]c12	34.5*	nt	32.3*	nt	1.4	0.695	nt	S1P3 antag-2=23.5;S1P4 antag cf=68.8*;S1P1 antag=51.5*
CCOC(=O)C1CN(S(=O)(=O)c2cccc(C(F)(F)F)c2)c2cc(CC(=O)OC)ccc2O1 (centres undefined)	-4.7	15.8*	nt	nt	-0.7	-0.0813	1.6
CC(C)(C)NC(=S)N/N=C\c1ccc(-c2ccc([N+](=O)[O-])cc2)o1	44.7*	nt	69.6*	-3.5*	-2.6	0.852	nt	S1P3 antag-2=73.0*;S1P4 antag cf=82.6*;S1P1 antag=133.7*;ROMK hit retest=0.0476*
CCn1c(SCC(=O)Nc2cccc(C)n2)nc2c1c(=O)n(C)c(=O)n2C	-0.6	0.2	-18.4	-0.162	-1.3	-0.317	nt
CCn1ccnc1CN(C)Cc1nc(-c2ccc(C(=O)OC)cc2)no1	-14.9	nt	-18.4	nt	2.2	i	nt
CCOC(=O)c1sc(NC(=O)/C=C/c2cnn(CC)c2C)c(C(=O)OCC)c1C	2.3	11.8*	nt	0.0497	-1.9	-0.29	2.8
CCCCCCOC(=O)c1ccc(NC(=O)c2cc(OC)c(OC)c(OC)c2Br)cc1	8.1	11.5*	nt	0.457	-3.9	0.623	3.7
c1ccc(CCNc2ncnc3ccccc23)cc1	-19.8	2.0	44.4*	-3.71*	4.5	0.748	nt	S1P3 antag-2=33.2*;ROMK hit retest=0.0756
COCc1c(C(=O)OCC(=O)NCCN2C(=O)CSC2=O)oc2ccccc12	-9.8	1.1	-10.7	0.977	-1.5	-0.203	nt
O=C(c1ccccc1)c1sc(N2CCCCCC2)nc1-c1ccccc1	-7.8	11.6*	nt	nt	-0.3	0.956	4.0
N#Cc1cc2c(=O)n3ccccc3nc2n(Cc2cccnc2)c1=N	-24.3	nt	nt	nt	1.1	nt	nt
SMILES	S1P4 antagonist	RAM network inh	S1P3 antag-1	ROMK primary	S1P4 ag	KCC2 mod	RAM 5-FOA	others
CCC(=O)Nc1ccccc1C(=O)OCc1ccc(C(=O)c2ccccc2)cc1	-3.6	12.2*	nt	nt	0.9	nt	3.5
NC(=O)COC(=O)c1cc([N+](=O)[O-])ccc1NCCO	-0.2	nt	-8.0	nt	-0.1	-0.683	nt
C/C(=N\Nc1ccc([N+](=O)[O-])cc1)c1ccc(O)cc1	23.1	-1.6	34.3*	-4.54*	0.5	-0.575	nt	S1P3 antag-2=26.9;ROMK hit retest=0.0532*
C/C(=N\NC(N)=S)C1(C)CC2(CC(C)(C)OC2=O)C(=O)O1 (centres undefined)	-13.6	nt	10.6	-0.425	0.4	0.205	nt
NC(N)=Nc1nc(C2COc3ccccc3O2)cs1 (centres undefined)	-22.1	1.1	4.6	nt	1.9	-0.0397	nt
COC(=O)c1ccc(-c2ncc(-c3cccc4ccccc34)o2)cc1	17.7	13.1*	nt	nt	-0.5	-0.308	1.8
CCOc1cccc(-c2csc(C3COc4ccccc4O3)n2)c1 (centres undefined)	-3.4	15.0*	-5.0	-0.0457	1.2	0.775	3.2
N#C/C(=C\c1cn(CCOc2ccccc2)c2ccccc12)C(=O)NCC1CCCO1 (centres undefined)	-6.8	15.5*	nt	nt	0.3	0.46	3.3
CCCN1C(=O)/C(=c2\sc3nc(=O)c(Cc4ccc(C)cc4)nn3c2=O)c2ccccc21	-19.6	12.2*	-11.9	0.466	2.8	-0.0119	4.4
O=C(/C=C/c1ccc(-c2ccccc2[N+](=O)[O-])o1)c1ccccc1	-8.6	15.8*	9.1	nt	5.4	-1.45	3.9
FC(F)(F)c1cccc(NC(=S)NC(c2ccccc2)c2ccccc2)c1	5.3	15.6*	44.9*	nt	3.8	0.0992	4.3	S1P3 antag-2=48.9*
CN(C)c1ccc(/C=N/c2cc(-c3ccccc3)nn2-c2ccccc2)cc1	-5.9	1.2	nt	nt	0.6	0.654	nt
NS(=O)(=O)c1cccc(NC(=O)CSc2nnc(-c3ccccc3F)n2C2CC2)c1	0.7	nt	2.8	nt	-0.3	1.3	nt
CCCCSc1nnc([C@H](CC(C)C)NC(=O)OC(C)(C)C)o1	-4.2	16.4*	10.2	nt	1.5	-0.356	1.6
Cc1cccc(NC(=O)N2CCN(Cc3ccc(Cl)cc3)CC2)c1	-8.6	-0.1	0.0	-0.468	1.1	-2.64	nt
COc1ccc(NC(=O)CCCN2C(=O)CCC2=O)cc1Cl	-14.9	0.1	-25.3	0.16	0.6	0.635	nt
COc1ccc(-n2ccnc2CN2CCCC(CO)(Cc3cccc(OC)c3)C2)cc1 (centres undefined)	-5.1	0.0	-6.0	-1.65	0.1	-2.45	nt
